Shown are actives, neighbours in structure and some others; about 19% of the full set was active somewhere.
TDP1 cell noCPT = qHTS for Inhibitors of human tyrosyl-DNA phosphodiesterase 1 (TDP1): qHTS in cells in absence of CPT | 420,000 compounds, 15% hits | Potency, µM (series often up to 46.2 µM), for inactives: top-dose activity change, negative = growth inhibition, actives largely listed as inhibitors | DT40 Tdp1-/- hTDP1 cells, no CPT, ATP luminescence, 48 h | AID 686978, 2013; further: potency means the concentration at half of the fitted maximal effect; nearly all actives have a fitted effect of over 55% in size
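No-CPT arm: Tdp1-/-;hTDP1 DT40 cells (400/well) plus compounds, incubated ≥48 hr at 37 °C. Readout CellTiter-Glo luminescence.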
IL1B secr inh = inflammasome signaling inhibition, IL-1 beta readout | 360,000 compounds, 4.7% hits | THP-1 LPS/ATP IL-1B secretion, AlphaLISA, 16 h; stronger effect = lower value | activity change, % at 57.5 µM; in the data active means activity change below about -50%; inconclusive means mostly about -30% to -49%
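THP-1 cells pretreated 1 hr with compounds (up to 57.5 uM final), then stimulated with LPS (250 ng/mL final) plus ATP (1.25 mM final); secreted IL-1B measured by AlphaLISA after 16 hr, decreased signal indicating inhibition.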
HT1080 IDH1KD tx = kills HT-1080 cells with IDH1 knockdown. 360,000 compounds, 2% hits. Potency, µM (highest dose often 46.1 µM), for the others: top-dose activity, negative = toxicity, most hits filed as cytotoxic. HT-1080 IDH1 knockdown viability, ATP luminescence, 48 h. AID 686971;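 further: potency means the concentration at half of the fitted maximal effect; 0% = DMSO wells and -100% = cell-free medium wells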
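% activity derives from luminescence (CellTiter-Glo), normalised to DMSO and no-cell wells. HT-1080-IDH1KD cells, 750/well, had 48 h compound exposure at 37 °C.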
TDP1 cell CPT = DT40-hTDP1 cell growth loss with CPT; chicken DT40 Tdp1-/-;hTDP1 cells + 20 nM CPT, ATP luminescence, 48 h; Potency, µM (doses to about 46.2 µM), without a hit: top-dose activity change, negative = growth inhibition, actives largely listed as inhibitors; 420,000 compounds, 12% hits; AID 686979; further: potency means the concentration at half of the fitted maximal effect; nearly all actives have a fitted effect of over 55% in size
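Cell growth measured by CellTiter-Glo luminescence after a minimum 48 h, 37 C compound exposure with 20 nM CPT in Tdp1-knockout DT40 cells stably expressing hTDP1, seeded 400/well; qHTS titration format.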
HT1080NT lethal = kills 2HG-producing HT-1080-NT fibrosarcoma cells; 360,000 compounds, 1.6% hits; Potency, µM (doses to about 46.1 µM), for the others: top-dose activity, negative = less viability, hits mostly cytotoxic; HT-1080-NT fibrosarcoma viability, CellTiter-Glo ATP luminescence, 48 h;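 further: NT is the 2HG producing partner of a matched IDH1 knockdown line; potency means the concentration at half of the fitted maximal effect; 0% = DMSO-treated cells and -100% = media-only wells without cells; nearly all actives have a fitted effect of over 55% in size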
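Luminescent CellTiter-Glo readout after 48 hours of compound exposure at 37 degrees C defined viability of HT-1080-NT cells. Activity was normalized to DMSO wells and cell-free media wells; concentration-response curves were fitted and assigned curve classes.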
* hit, by the source's call; ? = inconclusive; . = not tested or not shown. Unless noted, the call rests on the fitted dose curve; in most records, active means well fitted curve in the direction sought with a large enough effect; inconclusive means small, poorly fitted or top-dose-only effect, or another doubt; inactive means no such curve, though single readings can be large; an effect the other way counts as inactive or inconclusive. Unless noted, on the % scale 0 is the no-effect control and ±100 the full control effect.

SMILES	TDP1 cell noCPT	IL1B secr inh	HT1080 IDH1KD tx	TDP1 cell CPT	HT1080NT lethal
CCn1c(/C=C2\C(=O)Nc3ccccc32)nc2ccccc2c1=O	16µM*	?	-15%	?	-7%
COc1ccc(CC(N)c2csc(Nc3ccccn3)n2)cc1 (centres undefined)	26µM*	-50*	?	23µM*	-9%
CCOc1ccc(NC(=O)Cn2cc(C(=O)CC)c3ccccc32)cc1	26µM*	15	-1%	13µM*	-17%
Cc1ccc(N(C(=O)CCCC(=O)Nc2ccccn2)C(C(=O)NC2CCCC2)c2ccc(O)cc2)cc1C (centres undefined)	?	-75*	-1%	?	-2%
CCCCCn1c(=O)[nH]c2cc(C(=O)N3CCN(c4cccc(OC)c4)CC3)ccc2c1=O	15µM*	.	.	23µM*	.
O=C(CC1C[C@H](C(=O)N2CCCCC2)[C@@]2(CCc3ccccc3)c3[nH]c4ccccc4c3CCN2C1=O)NCCC1=CCCCC1 (some centres undefined)	?	-17	-3%	?	-3%
COc1ccc(CNC(=O)Cn2cc(C(F)(F)F)ccc2=O)cc1	3%	-11	8%	4%	9%
Brc1ccc(CNc2nc3ccccc3n2CCN2CCCCC2)cc1	23µM*	?	?	?	?
O=C(NCc1ccccc1)C1CCN(S(=O)(=O)c2ccc(N3CCCC3=O)cc2)CC1	21µM*	-21	0%	-20%	-2%
Cc1ccc(C)c(N(C)C(=O)CCS(=O)(=O)c2cccc3nonc23)c1	-17%	-3	-1%	1%	-1%
CCc1ccccc1NC(=O)N1CCc2ccccc2C1	19%	-20	19%	20%	20%
Nc1c(C(=O)c2ccccc2)sc2snc(SCC(=O)c3ccccc3)c12	?	-2	-24%	?	-16%
CCc1cccc(C)c1NC(=O)c1nc2ccccc2nc1N1CCCCC1	-50%	.	.	?	.
CSc1ncc(CN2CCc3c([nH]c4ccccc34)C2c2cccc(C)n2)cn1 (centres undefined)	26µM*	35	-10%	?	-7%
Cc1ccc(-c2cc(C(=O)N3CCN(c4ncccn4)CC3)c3cc(Br)ccc3n2)o1	8.2µM*	-6	-9%	4.1µM*	-4%
COc1ccc(C2=C(C)C(N3CCC(C(=O)Nc4cc(C)ccc4C)CC3)=NS2(=O)=O)cc1	-20%	.	.	-3%	.
CCCS(=O)(=O)N1CCN(Cc2c[nH]c3ccccc23)CC1	?	17	-4%	?	0%
Cc1ccc(NC(=O)c2sc3ncn(CC(=O)N4CCN(c5ccccn5)CC4)c(=O)c3c2C)cc1Cl	15µM*	17	0%	?	-11%
CCCn1nnc(NC(=S)NC(=O)/C=C/c2ccc(Cl)cc2)n1	-6%	17	-1%	-7%	-12%
CC(Sc1nc2ncc(Cl)cc2[nH]1)C(=O)Nc1ccccc1[N+](=O)[O-] (centres undefined)	?	6	-12%	?	-9%
CCc1nc(SCC(=O)N2CCOCC2)c2c(=O)n(C)c(=O)n(C)c2n1	1%	4	4%	0%	8%
Cc1noc(C)c1S(=O)(=O)Nc1ccc(C(=O)N2CCN(c3ccc(Cl)cc3)CC2)cc1	16µM*	-4	-16%	?	-26%
CCC(=O)N1N=C(c2ccc(C)cc2)CC1c1ccco1 (centres undefined)	13µM*	?	2%	21µM*	2%
COc1cccc(CNC(=O)[C@@H]2CCCN2C(=O)[C@H]2CCCCN2C(=O)c2cccc(Cl)c2)c1	?	-20	-18%	6%	6%
N#Cc1ccccc1NC(=O)CSc1nc(-c2ccccc2)cc(C(F)(F)F)c1C#N	-14%	.	.	-19%	.
SMILES	TDP1 cell noCPT	IL1B secr inh	HT1080 IDH1KD tx	TDP1 cell CPT	HT1080NT lethal
Cc1cc(Cl)ccc1OCC(=O)Nc1cccnc1	?	?	8%	-20%	1%
CC(=O)Nc1cccc(C(=O)/C=C/c2ccc(C)cc2)c1	10µM*	-102*	?	9.2µM*	-5%
Cc1ccc(S(=O)(=O)N2CCOCC2)cc1NC(=O)CNC(C)c1ccccc1 (centres undefined)	-4%	1	5%	8%	0%
O=C(CCc1nc2ccccc2c(=O)[nH]1)N1CCN(S(=O)(=O)c2ccccc2Br)CC1	?	-20	-21%	21µM*	-3%
CC1(C)Oc2ccc(C(=O)NC3CCCC3)cc2N(CC(=O)NC2CCCCC2)C1=O	-14%	8	0%	-28%	-7%
Cc1ccn2c(Cc3ccccc3)c(-c3ccc(F)cc3)nc2c1	21µM*	-19	-6%	23µM*	-3%
COc1ccc(OC)c(/C=C/C(=O)Nc2cccc(S(=O)(=O)N3CCCC3)c2)c1	29µM*	-19	-6%	23µM*	0%
CCc1nnc(SCc2cn3c(C)cc(C)nc3n2)n1N	-5%	27	16%	-1%	17%
COc1ccc(N(CC(=O)NC2CCCCC2)C(=O)CNC(=O)c2ccco2)cc1	-19%	17	-4%	0%	-3%
Cc1nc(N)sc1N=Nc1ccccc1C(F)(F)F	?	-71*	-29%	?	-29%
COc1ccc(OC(=O)c2ccc(Cl)cc2)c(C(C)=O)c1	-8%	16	-2%	4%	-4%
COc1ccc(C(=O)CC(=O)C(=O)Nc2cccc([N+](=O)[O-])c2C)cc1	16µM*	-5	-17%	21µM*	-27%
COc1cc(Cl)c(C)cc1NC(=O)CCn1cnc2onc(-c3ccc(F)cc3)c2c1=O	?	.	.	18µM*	.
CSC(=Nc1ccccc1)N=C(SCc1ccccc1)N(C)C	1.3µM*	-104*	13µM*	1.2µM*	21µM*
COc1ccc2[nH]cc(C(=O)CN(C)CCc3ccc(OC)c(OC)c3)c2c1	21µM*	0	-7%	18µM*	-15%
Cc1ccc(C)c(N2CCN(C(=O)c3cnc4c(-c5ccccc5)c(C)nn4c3C)CC2)c1	?	.	.	26µM*	.
CCc1cccc(CC)c1NC(=S)NCCc1c(C)[nH]c2ccccc12	?	-21	-15%	?	-15%
COc1ccc(Cl)cc1NC(=O)CN1C(=O)CSc2ccc(S(=O)(=O)N3CCCC3)cc21	23µM*	.	.	16µM*	.
O=C(c1ccc(Cn2c(=S)[nH]c3ccc(N4CCOCC4)cc3c2=O)cc1)N1CCN(c2ccc(F)cc2)CC1	16µM*	-8	-13%	16µM*	-3%
C[C@@H]1CN([C@@H](C)CO)C(=O)c2cc(NS(=O)(=O)c3cccs3)ccc2O[C@H]1CN(C)Cc1ccc(C(F)(F)F)cc1	26µM*	-63*	-6%	?	-10%
CO/N=C(/CS(=O)(=O)Cc1ccccc1Cl)c1ccc(Cl)cc1Cl	-11%	11	?	-23%	-19%

Source: PubChem BioAssay
